A selection: hits, their analogues and other compounds. The true share with any hit is near 0.41%.
GLA inh pH 4.5: alpha-galactosidase A (human) inhibition, pH 4.5; P06280; purified enzyme, 4-MU-alpha-Gal fluorescence, pH 4.5; activity change, negative = inhibition, % at 105 µM; 230,000 tested, under 10 active;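 further: 0% = full activity with enzyme and -100% = basal without enzyme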
Target sequence (P06280 whole entry, looked up): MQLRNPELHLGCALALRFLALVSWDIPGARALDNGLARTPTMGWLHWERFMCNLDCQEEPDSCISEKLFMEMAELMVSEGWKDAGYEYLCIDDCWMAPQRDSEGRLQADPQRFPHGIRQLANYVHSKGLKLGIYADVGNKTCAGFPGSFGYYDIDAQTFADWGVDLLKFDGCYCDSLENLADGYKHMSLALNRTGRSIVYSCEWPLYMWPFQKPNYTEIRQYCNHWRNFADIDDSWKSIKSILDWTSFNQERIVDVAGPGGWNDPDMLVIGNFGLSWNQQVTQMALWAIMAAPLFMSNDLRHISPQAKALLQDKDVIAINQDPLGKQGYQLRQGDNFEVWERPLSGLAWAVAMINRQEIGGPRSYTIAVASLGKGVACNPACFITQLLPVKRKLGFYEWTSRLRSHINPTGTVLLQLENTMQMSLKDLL
GLA spleen mod: inhibitors or activators of human alpha-galactosidase in spleen homogenate | 0.008% of 240,000 active | human spleen homogenate, 4MU-alpha-Gal fluorescence, 40 min | Potency, µM (highest dose often 80 µM), inactives show top-dose activity change, negative = inhibition, hits mostly inhibitors | P06280;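 further: potency means the concentration at half of the fitted maximal effect; 0% = enzyme with vehicle and -100% = no enzyme basal signal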
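qHTS titration in buffer at pH 5.0. Alpha-galactosidase activity in spleen homogenate was measured via 4-methylumbelliferone release from 1 mM fluorogenic substrate after 40 min at 37C and a pH 10 stop. AC50 came from Hill fits of control-normalized data.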
GAA spleen mod: inhibits or activates alpha-glucosidase in human spleen homogenate; 0.006% of 240,000 active; human spleen homogenate, 4-MU-alpha-glucoside fluorescence; P10253; Potency, µM (top dose mostly 79.9 µM), for inactives: top-dose activity change, negative = inhibition, most hits filed as inhibitors; AID 2112;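 further: potency means the concentration at half of the fitted maximal effect; 0% = enzyme with vehicle and -100% = no enzyme basal signal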
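Human spleen homogenate (1 ug) incubated with compounds and 1 mM 4-methylumbelliferyl-alpha-D-glucopyranoside in pH 5.0 citrate/phosphate buffer, 37 C, 40 min. Stopped at pH 10; 4-MU fluorescence (Ex 365/Em 440 nm); AC50 by Hill fit.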
GAA inhib: inhibitors of human lysosomal alpha-glucosidase; P10253; purified human GAA, 4-MU-alpha-glucoside fluorescence; Potency, µM (highest dose often 76.9 µM), without a hit: at the top dose activity change, negative = inhibition, hits mostly inhibitors; 0.005% of 200,000 active; AID 1466;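 further: potency means the concentration at half of the fitted maximal effect; plate controls were uninhibited enzyme wells for no effect and no-enzyme background for full effect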
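Endpoint fluorogenic read: 20 min room-temperature reaction of 4 nM human alpha-glucosidase with 400 uM 4-methylumbelliferyl-alpha-D-pyranoside, pH 5.0, quenched with 1M NaOH/1M glycine pH 10. AC50 from Hill modeling.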
GAA glycogen mod: GAA glycogen-cleavage inhibition or activation; P10253; recombinant GAA, glycogen substrate, Amplex Red glucose oxidase fluorescence; Potency, µM (titrated, usually from 76.4 µM), for inactives: at the highest dose activity change, negative = inhibition, hits mostly inhibitors; 0.38% of 300,000 active; AID 2100;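 further: potency means the concentration at half of the fitted maximal effect; 0% = full enzyme reaction and -100% = no-enzyme basal signal; the screen sought inhibitors and activators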
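Natural-substrate format: glycogen cleavage by 4 nM human enzyme, glucose read by Amplex Red coupling (Ex 573, Em 610 nm). Normalized to enzyme and no-enzyme controls.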
N370S GC mod: inhibitors or activators of N370S glucocerebrosidase for Gaucher disease | N370S GC spleen homogenate, 4MU-glucoside fluorescence | 0.092% of 330,000 active | Potency, µM (top dose mostly 59.4 µM), without a hit: top-dose activity change, negative = inhibition, hits mostly inhibitors;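 further: potency means the concentration at half of the fitted maximal effect; 0% = full enzyme activity and -100% = no enzyme basal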
Starred values were filed as active, the others as inactive; [ ] = remark or other dose. The call rests on the fitted dose curve; in most records, active means well fitted curve in the direction sought with a large enough effect; inconclusive means small, poorly fitted or top-dose-only effect, or another doubt; inactive means no such curve, though single readings can be large; an effect the other way counts as inactive or inconclusive.

`COc1cc(/C=N/N=C2/C(=O)Nc3ccccc32)ccc1O` gave GLA inh pH 4.5 2, GLA spleen mod -15%, GAA spleen mod -5%, GAA inhib inconclusive, GAA glycogen mod -1% and N370S GC mod -1%.
Screening O=C(O)c1ccc(CNCc2ccccc2Cl)s1 returned GAA glycogen mod -13%[76.3 µM].
For O=C(NN=C1C2CC3CC(C2)CC1C3)c1ccncc1 the results were GLA inh pH 4.5 -9, GLA spleen mod -5%, GAA spleen mod -11%, GAA inhib 4%, GAA glycogen mod inconclusive and N370S GC mod 7%.
`Cc1cc(C)cc(N(CC(=O)Nc2ccc(C(F)(F)F)cc2)S(=O)(=O)c2c(C)[nH]c(=O)[nH]c2=O)c1` gave GAA glycogen mod -26%[76.3 µM] and N370S GC mod 2.2µM*.
For COc1ccccc1N(C(=O)CCl)c1cn(C(C)=O)c2ccccc12 the results were GLA inh pH 4.5 -5, GLA spleen mod -8%, GAA spleen mod -3%, GAA glycogen mod -2% and N370S GC mod 5%.
`Cc1ccc(C(=O)c2cn(Cc3cccc(Cl)c3)c3nc(C)ccc3c2=O)cc1` gave GAA glycogen mod 4%[76.3 µM].
For CO[C@H]1C=CO[C@@]2(C)Oc3c(C)c(O)c4c(O)c(c5c(nc6cc(C)ccn65)c4c3C2=O)NC(=O)C(C)=CC=C[C@H](C)[C@H](O)[C@@H](C)[C@@H](O)[C@@H](C)[C@H](OC(C)=O)[C@@H]1C the results were GLA inh pH 4.5 -15, GLA spleen mod 4%, GAA spleen mod -2%, GAA inhib 4%[15.4 µM], GAA glycogen mod 20µM* and N370S GC mod -14%.
Screening O=C(N/N=C/C1CC=CCC1)c1cc(Br)ccc1O (configuration not stated) returned GLA inh pH 4.5 -4, GLA spleen mod -3%, GAA spleen mod -5%, GAA inhib 4%, GAA glycogen mod inconclusive and N370S GC mod -3%.
`COc1cc(C2NC(=O)NC(C)=C2C(=O)OCc2ccc(C)cc2)cc(OC)c1O` (configuration not stated) gave GLA inh pH 4.5 4, GLA spleen mod 8%, GAA spleen mod 10%, GAA inhib 1%, GAA glycogen mod 9.9µM* and N370S GC mod 0%.
For CN1c2cccc3cccc(c23)N(C)C1c1cccs1 the results were GLA inh pH 4.5 0, GLA spleen mod 4%, GAA spleen mod 3%, GAA inhib 1%, GAA glycogen mod inconclusive and N370S GC mod 10%.
C=CCn1c(SCC(=O)NC2CCCC2)nc2scc(-c3ccco3)c2c1=O was read as GLA inh pH 4.5 3, GLA spleen mod -7%, GAA spleen mod -7%, GAA inhib -7%, GAA glycogen mod 2% and N370S GC mod 13µM*.
Screening C(C#CCCCCCCCCC[n+]1ccccc1)#CCCCCCCCCC[n+]1ccccc1 returned N370S GC mod 11µM*.
`O=C(CCCn1c(SCC(=O)c2ccc(O)c(O)c2)nc2ccccc2c1=O)NCC1CCCO1` (configuration not stated) gave GLA inh pH 4.5 1, GLA spleen mod 1%, GAA spleen mod -3%, GAA inhib 11%, GAA glycogen mod 5.6µM* and N370S GC mod 3%.
For Cc1ccc(N(CC(=O)Nc2ccc(Br)c(C)c2)S(=O)(=O)c2c(C)[nH]c(=O)[nH]c2=O)cc1 the results were GAA glycogen mod -14%[76.3 µM] and N370S GC mod 11µM*.
Screening Cc1cc(C)nc(SCC(=O)Nc2ccc(S(=O)(=O)Nc3ncccn3)cc2)n1 returned GLA inh pH 4.5 -1, GLA spleen mod -13%, GAA spleen mod -6%, GAA inhib 8%, GAA glycogen mod 3.5µM* and N370S GC mod 13%.
COc1ccc(Nc2c(-c3ccc(C)o3)nc3cc(C)ccn23)cc1 was read as GAA glycogen mod 5.6µM*.
CC(C)c1ccc(/C=N/Nc2cc(N3CCOCC3)nc(N3CCOCC3)n2)cc1 was read as GLA inh pH 4.5 -10, GLA spleen mod 4%, GAA spleen mod 2%, GAA inhib -8%, GAA glycogen mod -5% and N370S GC mod -12%.
